Experimental findings from PubChem BioAssay (NCI) are described below.

The panel holds about 79,000 compounds, 15% with a hit somewhere; the sample as a whole holds those more often. Unmarked numbers belong to inactive results. Calls of active or inactive are those of the source. Rule as the data show it: active = growth inhibition above about 70%; inactive = the rest.

Assay [1] can be described thus: NCI Yeast Anticancer Drug Screen. Data for the rad50 strain (AID 155).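 Also: 0% = growth of vehicle-only cultures of the same strain.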 The settings on record: S. cerevisiae rad50 strain growth inhibition; at 50.0 µM; stronger effect = higher value. The method in brief: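 Yeast carrying a defined DNA repair defect were exposed to test compounds, and growth was compared with vehicle-treated controls to give percent inhibition.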
The nature of assay [2]: NCI Yeast Anticancer Drug Screen. Data for the mec2-1 strain (AID 157). To be noted: S. cerevisiae mec2-1 strain, at 50.0 µM, stronger effect = higher value. The method in brief:
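Test agents were screened against the mec2-1 yeast strain, with defined DNA repair or cell cycle alteration. Growth was scored as inhibition against vehicle-only controls.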

Assay [3] can be described thus: NCI Yeast Anticancer Drug Screen. Data for the sgs1 mgt1 strain (AID 161).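 Also: 0% = growth of cultures given vehicle only.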 The settings on record: S. cerevisiae sgs1 mgt1 strain, at 50.0 µM, stronger effect = higher value. The method in brief:
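Mutant yeast exposed to compound; growth scored against vehicle-only wells.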

Assay [4] can be described thus: NCI Yeast Anticancer Drug Screen. Data for the cln2 rad14 strain (AID 165).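 Also: 0% = growth equal to vehicle treated cultures.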 The settings on record: S. cerevisiae cln2 rad14 strain, at 50.0 µM, stronger effect = higher value. The method in brief:
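Growth of compound-exposed yeast (cln2 rad14 genotype) measured and expressed as inhibition relative to vehicle.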

The nature of assay [5]: NCI Yeast Anticancer Drug Screen. Data for the bub3 strain (AID 167). To be noted: S. cerevisiae bub3 mutant strain, at 50.0 µM, stronger effect = higher value. The method in brief:
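Compounds were applied to a genetically altered yeast strain carrying a cell-cycle control defect. Growth inhibition was scored against vehicle-treated controls.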

A short description of assay [6]: NCI Yeast Anticancer Drug Screen. Data for the mlh1 rad18 strain (AID 175). To be noted: S. cerevisiae mlh1 rad18 strain growth inhibition; at 50.0 µM; stronger effect = higher value. The method in brief: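 In this whole-cell yeast screen, a strain with altered DNA damage repair is challenged with compound, and its growth is measured against matched vehicle-treated controls.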

As to `CC(=O)NCC1(c2ccccc2)CCN(CC2COc3ccccc3O2)CC1` (stereo not drawn), the growth inhibition in assay [1] was -15.3%; in assay [2], -16.4%; in assay [3] it was -15.2%; in assay [4], 16%; in assay [5], 17.1%; in assay [6], 9.45%.
Take `COC(=O)C1(CC(=O)c2cccs2)NC(=S)NC(=O)C1C#N` (stereo not drawn): the growth inhibition is 9.4% in assay [1]; 3.55% in assay [2]; -7.5% in assay [3]; -3.35% in assay [4]; -11.3% in assay [5]; 2.55% in assay [6].
`CC(C)(C)C(=O)/C(O)=C\c1ccccc1`: the growth inhibition was -4.25% in assay [1]; 6.2% in assay [2]; -12.2% in assay [3]; -10.7% in assay [4]; 10.9% in assay [5]; -1.2% in assay [6].
`COc1ccc(C(c2cc3c(cc2O)OCO3)N2CCN(C(c3ccc(OC)cc3)c3cc4c(cc3O)OCO4)CC2)cc1` (stereo not drawn): the growth inhibition in assay [1] was 17.1%; in assay [2] it was 0%; in assay [3], 5.05%; in assay [4] it was 15.1%; in assay [5], -1.65%; in assay [6], 19.8%.
On to `Oc1cc(O)cc(/C=C/c2ccc(O)c(O)c2)c1`, for which the growth inhibition in assay [1] is 5.2%; in assay [2], -2.35%; in assay [3] it was 6%; in assay [4] it was 5.95%; in assay [5], 18.4%; in assay [6], 18.6%.
Consider `O=C(Nc1cccc(O)c1)C(O)C(O)C(O)C(O)CO` (stereo not drawn), for which the growth inhibition in assay [1] was -10.8%; in assay [2], 14.4%; in assay [3], 18.2%; in assay [4] it was 10.6%; in assay [5], 9.05%; in assay [6], 10.9%.
`O=C(O)c1cc(=O)c2cc(Cl)ccc2[nH]1`: the growth inhibition in assay [1] is -15.5%; in assay [2] it was -12.2%; in assay [3] it was -17.1%; in assay [4], -19%; in assay [5], -9.9%; in assay [6], -1.55%.
Take `O=C1c2ccccc2C(=O)N1N1C(=O)c2ccccc2C1=O`: the growth inhibition was 3.95% in assay [1]; -16.8% in assay [2]; -4.45% in assay [3]; 14% in assay [4]; -4.7% in assay [5]; 17.4% in assay [6].
As to `Cc1cccc(-c2c3ccccc3cc3ccccc23)c1`, the growth inhibition in assay [1] is 6.35%; in assay [2] it was 14.2%; in assay [3] it was 7.55%; in assay [4] it was -3.1%; in assay [5], 2.35%; in assay [6], 11.6%.
In the case of `Cc1c2cnccc2c(C)c2c1c1ccccc1n2CCCCCCCl`, the growth inhibition in assay [1] is 94.5% (active); in assay [2], 69%; in assay [3], 49.8%; in assay [4], 66%; in assay [5] it was 95.7% (active); in assay [6], 98.5% (active).
With `c1ccc(/N=C2\c3ccccc3CN2c2ccccn2)nc1`, the growth inhibition was -21.9% in assay [1]; 3.75% in assay [2]; -7.6% in assay [3]; -3.75% in assay [4]; 9% in assay [5]; -1.35% in assay [6].
For `O=C(Nc1ccc([N+](=O)[O-])cc1)N(c1ccccc1)c1cc(N2CCOCC2)ccn1`, the growth inhibition in assay [1] is 40.7%; in assay [2] it was 16.6%; in assay [3] it was 9.1%; in assay [4] it was 13.8%; in assay [5] it was 5.8%; in assay [6], 34.9%.
As to `COc1cccc(-c2cc(=O)c3cc(OC)ccc3[nH]2)c1`, the growth inhibition in assay [1] is -19.8%; in assay [2], -1.6%; in assay [3], -14%; in assay [4], 6.15%; in assay [5], 13.2%; in assay [6] it was -13.3%.
For `O=c1c2cccnc2[nH]c2ccc3scnc3c12`, the growth inhibition in assay [1] was -8.85%; in assay [2], -11.3%; in assay [3], -3.75%; in assay [4], 22.2%; in assay [5] it was -20.1%; in assay [6], 40.7%.
In the case of `O=c1cc(Nc2ccccc2)c2ccccc2[nH]1`, the growth inhibition in assay [1] is -3.3%; in assay [2] it was -20.1%; in assay [3] it was 7.3%; in assay [4], 12.6%; in assay [5] it was -15.3%; in assay [6], 23.3%.
Consider `CC(O)(c1ccccc1)C1CC1` (stereo not drawn), for which the growth inhibition in assay [1] was -1.55%; in assay [2], -29.2%; in assay [3], -16.7%; in assay [4] it was -0.65%; in assay [5] it was -16.1%; in assay [6], -4.05%.
Consider `c1cc(-c2cn3c(n2)SCC3)ccn1`, for which the growth inhibition in assay [1] is 15.5%; in assay [2], 5.9%; in assay [3], -12.8%; in assay [4] it was 7.8%; in assay [5], 25.2%; in assay [6] it was 19.9%.
With `CC(CCC(=O)CS(C)=O)C1CCC2C3CCC4CCCCC4(C)C3CCC12C` (stereo not drawn), the growth inhibition in assay [1] is 34.1%; in assay [2], -20.4%; in assay [3], 25.8%; in assay [4], 11.6%; in assay [5], -4%; in assay [6], 0.95%.
